Shown are actives, neighbours in structure and some others; about 18% of the full set was active somewhere.
Gal4-VP16 FLuc: VP16 counterscreen qHTS for inhibitors of ROR gamma transcriptional activity; hit rate 3.5% among 310,000; Drosophila S2 Gal4-VP16 UAS-luciferase, luminescence, 20 h; AID 2546, 2010; Potency, µM (doses to about 53.6 µM), for the others: at the top dose activity, negative = inhibition, hits mostly inhibitors;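 also: Gal4-VP16 expression switched on by copper sulfate through the metallothionein promoter; potency is read from the fitted curve at half-maximal effect; nearly all actives have a fitted effect of over 50% in size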
RORgamma inh: qHTS for inhibitors of ROR gamma transcriptional activity; Potency, µM (doses to about 53.6 µM), for the others: at the highest dose activity change, negative = inhibition, hits mostly inhibitors; hit rate 5.4% among 310,000; Drosophila S2 Gal4-RORgamma UAS-luciferase reporter, 20 h; Nuclear receptor ROR-gamma (Mus musculus), P51450; also: potency is read from the fitted curve at half-maximal effect; nearly all actives have a fitted effect of over 60% in size
Target sequence (P51450 whole entry, looked up, the tested form may be a part): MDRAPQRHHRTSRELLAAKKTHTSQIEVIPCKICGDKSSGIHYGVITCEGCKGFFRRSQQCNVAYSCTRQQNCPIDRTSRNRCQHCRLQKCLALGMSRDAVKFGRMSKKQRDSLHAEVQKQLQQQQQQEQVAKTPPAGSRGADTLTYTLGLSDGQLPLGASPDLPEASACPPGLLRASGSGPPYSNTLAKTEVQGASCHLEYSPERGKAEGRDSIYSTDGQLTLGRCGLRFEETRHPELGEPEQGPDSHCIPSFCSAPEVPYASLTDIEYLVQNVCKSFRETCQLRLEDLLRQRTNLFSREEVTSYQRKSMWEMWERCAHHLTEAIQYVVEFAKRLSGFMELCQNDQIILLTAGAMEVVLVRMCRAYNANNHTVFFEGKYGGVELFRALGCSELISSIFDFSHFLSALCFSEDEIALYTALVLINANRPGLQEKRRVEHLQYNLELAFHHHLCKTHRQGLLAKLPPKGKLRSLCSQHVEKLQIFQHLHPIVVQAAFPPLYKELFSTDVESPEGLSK
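Drosophila S2 cells stably expressing Gal4-DBD/mouse RORγ fusion under metallothionein promoter plus UAS-luciferase; compound 1 h, then 700 uM CuSO4 induction for 20 h at ambient temperature; inhibition read as reduced luminescence.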
TDP1 cell CPT: qHTS for Inhibitors of human tyrosyl-DNA phosphodiesterase 1 (TDP1): qHTS in cells in presence of CPT | AID 686979, 2013 | chicken DT40 Tdp1-/-;hTDP1 cells + 20 nM CPT, ATP luminescence, 48 h | hit rate 12% among 420,000 | Potency, µM (series often up to 46.2 µM), without a hit: at the highest dose activity change, negative = growth inhibition, most hits filed as inhibitors; also: potency is read from the fitted curve at half-maximal effect; nearly all actives have a fitted effect of over 55% in size
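Chicken DT40 Tdp1-/- cells stably complemented with human TDP1 were seeded at 400 cells/well in medium containing 20 nM camptothecin, exposed to pin-transferred compounds, and grown at 37 °C for at least 48 hr. Viability was read as ATP luminescence.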
TDP1 cell noCPT: qHTS for Inhibitors of human tyrosyl-DNA phosphodiesterase 1 (TDP1): qHTS in cells in absence of CPT | AID 686978, 2013 | DT40 Tdp1-/- hTDP1 cells, no CPT, ATP luminescence, 48 h | Potency, µM (top dose mostly 46.2 µM), inactives show at the top dose activity change, negative = growth inhibition, hits mostly inhibitors | hit rate 15% among 420,000; also: potency is read from the fitted curve at half-maximal effect; nearly all actives have a fitted effect of over 55% in size
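No-CPT arm: Tdp1-/-;hTDP1 DT40 cells (400/well) plus compounds, incubated ≥48 hr at 37 °C. Readout CellTiter-Glo luminescence.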
LDHA block: qHTS assay for inhibitors of human lactate dehydrogenase | L-lactate dehydrogenase A chain (Homo sapiens), P00338 | purified LDHA, NADH/diaphorase-resazurin fluorescence; hits give low values | activity change, % (values are at about 110 or 230 µM) | hit rate 0.15% among 480,000 | AID 1347041, 2019; in the data active = activity change below about -30%; inconclusive = mostly about -25% to -30%;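 also: plate controls were DMSO wells for no effect and wells without enzyme for full effect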
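Human LDH5 (2 nM) was incubated with 0.06 mM NADH and 0.2 mM pyruvate for 5 min at room temperature in Tris pH 7.4. Remaining NADH was coupled through diaphorase/resazurin, and resorufin fluorescence was read at 0 and 20 min.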
IL1B secr inh: qHTS for Inhibitors of Inflammasome Signaling: IL-1-beta AlphaLISA Primary Screen; THP-1 LPS/ATP IL-1B secretion, AlphaLISA, 16 h; hits give low values; activity change, % at 57.5 µM; hit rate 4.7% among 360,000; AID 743279, 2014; in the data active = activity change below about -50%; inconclusive = mostly about -30% to -49%
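THP-1 cells pretreated 1 hr with compounds (up to 57.5 uM final), then stimulated with LPS (250 ng/mL final) plus ATP (1.25 mM final); secreted IL-1B measured by AlphaLISA after 16 hr, decreased signal indicating inhibition.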
Numbers without * were called inactive; ? = inconclusive; . = not tested or not shown; [ ] = dose if it differs, or a comment. Unless noted, calls follow the shape of the dose curve; as a rule, active = well fitted curve in the direction sought with a large enough effect; inconclusive = small, poorly fitted or top-dose-only effect, or another doubt; inactive = no such curve, though single readings can be large; an effect the other way counts as inactive or inconclusive. Unless noted, % is scaled to controls: 0 for no effect and ±100 for the full control effect.

SMILES | Gal4-VP16 FLuc | RORgamma inh | TDP1 cell CPT | TDP1 cell noCPT | LDHA block | IL1B secr inh
CCn1nc(C(=O)OCc2nc(-c3ccccc3)no2)c2ccccc2c1=O | . | . | . | . | 0.1 | .
COc1ccc(C(CNC(=O)c2oc3ccccc3c2C)N2CCCC2)cc1 (stereo not drawn) | . | . | 20.6µM* | ? | -7.5 | -13.3
COc1ccc(S(=O)(=O)N2CC3CCCN3c3ccc(C(F)(F)F)cc32)cc1 (stereo not drawn) | -0.7% | -28.3% | 25.9µM* | ? | -6.1 | ?
CCOc1ccc(-n2cc(-c3ccccc3)c3c(NC4CCCC4)ncnc32)cc1 | . | . | 14.6µM* | 13µM* | -5.4 | .
COc1ccc(-n2cc(-c3ccccc3)c3c(NC4CCCCC4)ncnc32)cc1 | . | . | ? | 11.6µM* | -5.5 | .
Cc1ccc(CNc2nc(NCc3ccccc3)nc3ccsc23)c(C)c1 | . | . | 9.2µM* | ? | -2.0 | -88.3*
CCOc1nc2ccccc2nc1N1CCC(C(=O)Nc2ccc(NC(C)=O)cc2)CC1 | . | . | . | . | 10.3 | .
O=C(O)CC(O)(c1ccccc1)c1ccccc1 | . | . | . | . | 10.6 | .
CCCOc1c(CN)cccc1OC | . | . | . | . | -3.9 | .
COC(=O)c1c(-c2cccc(C)c2)csc1NC(=O)C1CCCO1 (stereo not drawn) | -17.4% | ? | ? | 18.4µM* | 3.4 | -8.9
O=[N+]([O-])c1ccc(/C=C2\C=Cc3ccccc32)cc1 | . | . | 8.91µM* | ? | 3.6 | .
COc1ccc(OC)c(C2SCCN2S(C)(=O)=O)c1 (stereo not drawn) | 3.0% | 11.2µM* | -3.8% | 0.9% | -6.9 | 24.0
Cc1ccc(CN2C(=O)CCSc3ccc(Cl)cc32)cc1 | -4.8% | 11.9% | -19.4% | ? | -2.8 | 7.9
Cc1ccc(CCNC(=O)CS(=O)(=O)Cc2nc(-c3ccc(C)cc3)oc2C)cc1 | . | . | . | . | -0.4 | .
CCc1nnc(NC(=O)CCS(=O)(=O)c2ccccc2)s1 | 7.0% | -11.8% | 25.9µM* | ? | 1.2 | 4.5
CCCCCCc1nc2nc(Cl)c(Cl)nc2[nH]1 | . | . | 18.4µM* | 8.2µM* | -0.9 | 10.6
COc1ccccc1N1CCN(C2CCCN(C(=O)c3cc(C)oc3C)C2)CC1 (stereo not drawn) | -7.0% | -12.2% | ? | ? | -1.3 | 2.9
O=S(=O)(NC1CC2CCC1C2)c1ccc(Br)cc1 (stereo not drawn) | -16.7% | 5.3% | -20.0% | -15.5% | 2.6 | 3.1
COc1ccc(C(=O)C(C)Cl)cc1 (stereo not drawn) | . | . | . | . | 0.9 | .
Cc1cccc2nc(CSC(=N)N)c(Br)n12 | 0.4% | -7.4% | ? | ? | -2.5 | -67.9*
COc1ccc2c(C)cc(N3CCN(c4ccc(F)cc4)CC3)nc2c1 | 11.1% | 19.8% | ? | ? | -4.8 | 15.7
COc1cccc(NC(=O)Cn2c(=O)n(CCC(=O)NCc3ccccc3OC)c(=O)c3ccccc32)c1 | . | . | 25.9µM* | ? | -6.3 | .
O=C1C(Br)C2C3CC4C(CC(Br)C42)C13 (stereo not drawn) | . | . | . | . | 0.0 | .
O=C(Nc1nccs1)c1ccc(CSc2nnnn2-c2ccccc2)cc1 | 14.1µM* | ? | 12.6µM* | -59.5% | -6.2 | ?
Cc1c(C(=O)Nc2nc3ccccc3[nH]2)oc2c(Cl)cccc12 | 6.31µM* | 10.2% | ? | 16.4µM* | -4.1 | 51.2
SMILES | Gal4-VP16 FLuc | RORgamma inh | TDP1 cell CPT | TDP1 cell noCPT | LDHA block | IL1B secr inh
COC(=O)c1ccc(N2C(c3cc(OC)cc(OC)c3)=Cc3ccc(OC)cc3C2CC(=O)c2ccco2)cc1 (stereo not drawn) | . | . | ? | ? | 5.7 | -8.4
CCCCc1nnc(NC(=O)CCc2c[nH]c3ccccc23)s1 | . | . | . | . | -11.1 | .
Cc1ccc(CCC(=O)Nc2ccc(N(C)C)cc2)o1 | ? | 0.562µM* | 16.4µM* | ? | -0.8 | -6.1
CN(C)c1ccc(NS(=O)(=O)c2cc3c4c(c2)CC(=O)N4CCC3)cc1 | 1.8% | 37.9% | ? | ? | 4.4 | 4.4
CCCCCCCNC(=O)C1(CC2CC(c3ccc(Cl)cc3)=NO2)CCNCC1 (stereo not drawn) | ? | ? | 8.2µM* | 10.3µM* | -11.1 | -84.1*
CCCOC(=O)c1ccc(Oc2coc3cc(OC(=O)c4ccc5c(c4)OCO5)ccc3c2=O)cc1 | . | . | . | . | 9.8 | .
CN(C)S(=O)(=O)c1cccc(NC(=O)CSc2cccc3cccc(Cl)c23)c1 | . | . | . | . | -17.8 | .
CCOc1ccc(N(C(=O)Cn2nnc3ccccc32)C(C(=O)NCc2ccccc2)c2ccc(OC)cc2)cc1 (stereo not drawn) | . | . | -27.7% | -20.5% | -2.5 | .
COc1ccc2nc(NC(=O)Nc3cccc4ccccc34)sc2c1 | -18.2% | -15.5% | ? | 18.4µM* | 6.3 | 9.0
Cc1ccc(C(=O)Nc2ccccc2Sc2ccccc2)cc1 | 19.6% | 9.0% | 6.7% | -2.7% | -10.1 | 25.1
Cc1cccc(C(=O)N2CCc3cc(-c4nc(NC(=O)Cn5nnc6ccccc6c5=O)sc4C)ccc32)c1 | -11.0% | 28.4%[10 µM] | . | . | . | .
Cc1cccc(CC(C)NC(=O)c2cc(COc3ccc(C)c(C)c3)on2)n1 (stereo not drawn) | -9.0% | 27.6% | 20.6µM* | 20.6µM* | -1.7 | ?
CCC(=O)N1N=C(c2cccs2)CC1c1ccc2nccnc2c1 (stereo not drawn) | . | . | . | . | -14.0 | .
Cc1cc(C)n(CC(=O)NCc2cc(-c3nn(C)c(=O)c4ccccc34)ccc2C)n1 | 5.7% | -3.5% | ? | 16.4µM* | -2.1 | -1.1
O=C(N/N=C/c1ccccn1)c1ccc(Cl)c(Cl)c1 | 0.631µM* | ? | . | . | . | .

Screens (PubChem BioAssay)
